# Compound activity: PubChem, National Center for Advancing Translational Sciences (NCATS)
# HT1080 IDH1KD tx: HT-1080 IDH1 knockdown cell toxicity (counter line); HT-1080 IDH1 knockdown viability, ATP luminescence, 48 h; Potency, µM (titrated, usually from 46.1 µM), for inactives: at the highest dose activity, negative = toxicity, actives largely listed as cytotoxic; hit rate 2% among 360,000; AID 686971;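 further: potency means the concentration at half of the fitted maximal effect; 0% = DMSO wells and -100% = cell-free medium wells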
#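 After a 2 h attachment period, IDH1KD HT-1080 cells took pin-transferred compound for 48 h at 37 °C; ATP-based luminescence after 10 min room-temperature reagent incubation reported viability.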
# HT1080-NT tox: kills 2HG-producing HT-1080-NT fibrosarcoma cells | hit rate 1.6% among 360,000 | HT-1080-NT fibrosarcoma viability, CellTiter-Glo ATP luminescence, 48 h | Potency, µM (doses to about 46.1 µM), without a hit: at the top dose activity, negative = less viability, usual class: cytotoxic;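 further: NT is the 2HG producing partner of a matched IDH1 knockdown line; potency means the concentration at half of the fitted maximal effect; 0% = DMSO-treated cells and -100% = media-only wells without cells; nearly all actives have a fitted effect of over 55% in size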
#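 Luminescent CellTiter-Glo readout after 48 hours of compound exposure at 37 degrees C defined viability of HT-1080-NT cells. Activity was normalized to DMSO wells and cell-free media wells; concentration-response curves were fitted and assigned curve classes.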
# TDP1 cell noCPT: qHTS for Inhibitors of human tyrosyl-DNA phosphodiesterase 1 (TDP1): qHTS in cells in absence of CPT. hit rate 15% among 420,000. DT40 Tdp1-/- hTDP1 cells, no CPT, ATP luminescence, 48 h. AID 686978, 2013. Potency, µM (titrated, usually from 46.2 µM), for inactives: top-dose activity change, negative = growth inhibition, hits mostly inhibitors; further: potency means the concentration at half of the fitted maximal effect; nearly all actives have a fitted effect of over 55% in size
#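 Luminescent ATP content (CellTiter-Glo) served as the growth readout. Knockout chicken DT40 cells expressing human TDP1 were exposed to compounds without camptothecin for a minimum 48 hr at 37 °C.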
# IL1B secr inh: inflammasome signaling inhibition, IL-1 beta readout; THP-1 LPS/ATP IL-1B secretion, AlphaLISA, 16 h; active compounds read low; activity change, % at 57.5 µM; hit rate 4.7% among 360,000; in the data active means activity change below about -50%; inconclusive means mostly about -30% to -49%
#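 Secreted IL-1B measured by AlphaLISA bead assay after 16 h compound exposure of THP-1 cells; compounds (final up to 57.5 uM) added 1 h before LPS (250 ng/mL) and ATP (1.25 mM) stimulation; lower signal means less secretion.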
# TDP1 cell CPT: growth inhibition of DT40 Tdp1-/-;hTDP1 cells with camptothecin (screen for TDP1 inhibitors). chicken DT40 Tdp1-/-;hTDP1 cells + 20 nM CPT, ATP luminescence, 48 h. hit rate 12% among 420,000. Potency, µM (titrated, usually from 46.2 µM), for inactives: top-dose activity change, negative = growth inhibition, most hits filed as inhibitors; further: potency means the concentration at half of the fitted maximal effect; nearly all actives have a fitted effect of over 55% in size
#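 Chicken DT40 Tdp1-/- cells stably complemented with human TDP1 were seeded at 400 cells/well in medium containing 20 nM camptothecin, exposed to pin-transferred compounds, and grown at 37 °C for at least 48 hr. Viability was read as ATP luminescence.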
# The depositor's hits bear a star; u = inconclusive; x = no result shown; ! = not confirmed by another sample; [ ] = another dose, or the depositor's remark. Compounds with a hit are over-represented: about 19% of the library has one in this group of screens. Unless noted, the call rests on the fitted dose curve; in most records, active means well fitted curve in the direction sought with a large enough effect; inconclusive means small, poorly fitted or top-dose-only effect, or another doubt; inactive means no such curve, though single readings can be large; an effect the other way counts as inactive or inconclusive. Unless noted, on the % scale 0 is the no-effect control and ±100 the full control effect.
SMILES,HT1080 IDH1KD tx,HT1080-NT tox,TDP1 cell noCPT,IL1B secr inh,TDP1 cell CPT
O=c1c(C=NCc2cccs2)c(O)n(C2CCCCC2)c(=O)n1C1CCCCC1,-25%,-13%,u,-6,-26%
NCCCC[C@H](N[C@@H](CCc1ccccc1)C(=O)O)C(=O)N1CCC[C@H]1C(=O)O,0%,u,u,5,-2%
CC(=O)c1c(C)[nH]c(C(=O)N2CCC3(CC2)OCCO3)c1C,-10%,-3%,-7%,28,-8%
Clc1ccc2c(c1)C(c1ccccc1)=NCc1nncn1-2,x,x,-27%,x,1%
Cc1ccc2c(c1)C1CN(C)CCC1N2C(=O)c1cccs1 (configuration not stated),-1%,3%,-1%,-8,19%
CCCOc1ccc(C2SCC(=O)Nc3c2c(C)nn3-c2cccc(C)c2)cc1OC (configuration not stated),x,x,21µM*,x,16µM*
CS(=O)(=O)N1CCC2(CC1)CN(Cc1ccncc1)C2,x,x,6%,x,2%
Cc1ccc(Cl)c(O)c1,x,x,-4%,x,-13%
O=C1NC(=S)NC(=O)C1=Cc1cccc2cc3ccccc3cc12,u,u,2.6µM*,-99*,5.2µM*
O=C1C=C2C(=CCOC2O)O1 (configuration not stated),x,x,0.15µM*,x,0.1µM*
CCn1ccnc1CN1CCCC(C(=O)c2cc(Cl)ccc2OC)C1 (configuration not stated),-3%,-2%,u,-75*,u
CCCCOC(=O)C1=C(N)OC2=C(C(=O)CCC2)[C@]12C(=O)Nc1ccccc12,0%,3%,-18%,8,-14%
COc1cc(-c2ccc(-[n+]3nc(-c4ccccc4)nn3-c3ccc([N+](=O)[O-])cc3)c(OC)c2)ccc1-[n+]1nc(-c2ccccc2)nn1-c1ccc([N+](=O)[O-])cc1,x,x,6µM*,x,2.7µM*
CCOC(=O)[C@]12Cc3cc(C)ccc3[C@H]1N(C)C(=O)c1ccccc12,-16%,0%,16µM*,-13,16µM*
COC(=O)[C@@]1(Cc2ccccc2)[C@H]2C(=O)N(Cc3ccccc3)C(=O)[C@H]2[C@H]2CN=C(SCc3ccc(C#N)cc3)N21,4%,12%,u,19,u
Cn1cccc1/C=C1/C(=O)NC(=S)N(Cc2ccc(F)cc2)C1=O,-7%,-26%,2.6µM*,u,3.7µM*
C[C@@H]1OC(=O)[C@H]2C[C@H]3CCCC[C@@H]3[C@@H](/C=C/[C@H]3CCC[C@H](C)N3C)[C@@H]12,x,x,u,x,-6%
CCCCn1c(O)c(C=NCCCn2ccnc2)c(=O)[nH]c1=O,0%,-6%,1%,10,-11%
O=C(O)[C@@H]1Cc2[nH]cnc2C(c2cccnc2)N1 (some centres not stated),x,x,4%[9.04 µM],x,11%[9.04 µM]
O=C(c1ccc(Cl)cc1)C1CCCN(Cc2cccc3cnccc23)C1 (configuration not stated),-7%,-3%,6.5µM*,-7,21µM*
CC1=C(C(=O)Nc2ccccc2)C(c2ccc(C)cc2)N=C(Nc2nc3ccccc3o2)N1 (configuration not stated),11µM*,u,u,-12,18µM*
Nc1ncn[nH]1,6%,1%,u,-1,u
COc1cccc(NC(=O)C2CCN(S(=O)(=O)c3cc(-c4noc(C)n4)ccc3C)CC2)c1,x,x,18µM*,x,18µM*
COC(=O)C1=C(c2ccc(OC(F)(F)F)cc2)C[C@@H]2CC[C@H]1N2C(=O)NC1CC1,4%,13%,15µM*,22,21µM*
CC(NC(C)(C)C)C(=O)c1cccc(Cl)c1 (configuration not stated),8%,16%,16µM*!,20,-3%
SMILES,HT1080 IDH1KD tx,HT1080-NT tox,TDP1 cell noCPT,IL1B secr inh,TDP1 cell CPT
OC1/C(=C/c2ccccc2C(F)(F)F)N2CCC1CC2 (configuration not stated),4%,4%,13%,3,16%
CCC(=O)c1ccc(OCC(=O)N2CCN(CC(=O)Nc3ccccc3C(F)(F)F)CC2)cc1,-11%,-18%,15µM*,10,u
O=C(Nc1ccc2nc(-c3cccs3)c(-c3cccs3)nc2c1)NC1CC1,u,u,18µM*,u,u
CC(Cc1ccsc1)NCc1cn[nH]c1-c1ccc(F)cc1F (configuration not stated),-21%,-15%,u,-54*,u
O=C1NCN(c2ccccc2)C12CCN(C(c1cccs1)c1nnnn1-c1ccc3c(c1)OCCO3)CC2 (configuration not stated),u,u,16µM*,-3,18µM*
COc1ccccc1-n1c(/C=C/c2ccc(O)cc2)nc2ccccc2c1=O,0%,-9%,u,u,u
O=[N+]([O-])c1ccc(C[n+]2c(-c3ccccc3)cc(-c3ccccc3)cc2-c2ccccc2)cc1,-14%,-19%,2.3µM*,u,2.6µM*
CC(=NCc1ccco1)c1c(O)n(C)c(=O)n(C)c1=O,-22%,-3%,-13%,-11,-22%
NC(Cc1ccc(Cl)cc1)c1csc(Nc2cnccn2)n1 (configuration not stated),u,u,-83%,u,-89%
C[C@H](CO)N1C[C@H](C)[C@@H](CN(C)C(=O)NC2CCCCC2)Oc2c(cccc2N(C)C)C1=O,-11%,0%,u,-1,u
CC1CCN(C(=O)C(C)Cl)CC1 (configuration not stated),8%,9%,3%,8,4%
CCCCCCCCCc1ccc(OCCOCCO)cc1,x,x,3µM*,x,3µM*
COc1ccccc1Cc1c(-c2ccc(F)cc2)nc2cc(C)c(Br)c(C)n12,-22%,-13%,23µM*,26,u
COc1ccc(OCC(=O)N2CCCC(N3CCN(c4ccccc4C)CC3)C2)cc1 (configuration not stated),-4%,-4%,21µM*,-16,16µM*
COc1ccc(-c2nc(CSCC(=O)N3CCN(c4ccc(F)cc4)CC3)c(C)o2)cc1,x,x,8.2µM*,x,13µM*
CC(C(=O)Nc1ccc(Br)cc1C(=O)c1ccccc1)N1CCCCC1 (configuration not stated),-11%,-4%,u,-22,-30%
Cc1cc(C(=O)OCC(=O)Nc2ccccc2F)c(C)n1C1CC1,9%,-3%,-43%,12,u
O=C(NC(=S)N1CC1)c1ccccc1,0%,11%,u,16,-4%
O=C1CN=C(c2ccccc2)c2ccccc2N1,8%,13%,17%,25,-3%
CCCCCCn1c(=O)c(C(=O)Nc2cnccn2)c(O)c2ccccc21,u,-21%,0.58µM*,0,0.82µM*
CNc1cc(N2CCN(C)CC2)ccc1[N+](=O)[O-],15%,1%,-2%,14,-2%
